# Test results from PMC5540273 (PLoS ONE, 2017).
# Where “and” joins values, the source holds several entries; their conditions need not be identical. Equal values may be shown once. Read-outs that look alike come from different tables or passages of the source.
# Columns and labels:
# [1] = test system: TTK; conditions: concentration: 1 μM, replicates: in singlicate; n = 1
# [2] = test system: TXK; conditions: n = 1
# [3] = test system: TYK2(JH1domain-catalytic); conditions: n = 1
# [4] = test system: TYK2(JH2domain-pseudokinase); conditions: n = 1
# [5] = test system: TYRO3; conditions: n = 1
# [6] = test system: ULK1; conditions: concentration: 1 μM, replicates: in singlicate; n = 1
# [7] = test system: ULK2; conditions: n = 1
# [8] = test system: ULK3; conditions: n = 1
# [9] = test system: T1, VEGFR2; conditions: n = 1
# T1 construct: gene KDR
# [10] = test system: T2, VPS34; conditions: n = 1
# T2 construct: gene PIK3C3
# [11] = test system: VRK2; conditions: concentration: 1 μM, replicates: in singlicate; n = 1
# [12] = test system: WEE1; conditions: n = 1
# [13] = test system: WEE2; conditions: n = 1
# [14] = test system: WNK1; conditions: n = 1
# [15] = test system: WNK2; conditions: n = 1
# [16] = test system: WNK3; conditions: n = 1
# [17] = test system: WNK4; conditions: n = 1
# [18] = test system: T3, YANK1; conditions: n = 1
# T3 construct: gene STK32A
# [19] = test system: T4, YANK2; conditions: n = 1
# T4 construct: gene STK32B
# [20] = test system: T5, YANK3; conditions: n = 1
# T5 construct: gene STK32C
# [21] = concentration: 1 μM, replicates: in singlicate
# [22] = concentration: 1 μM,replicates: in singlicate, 1 µM
# 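Further: KINOMEscan kinase panel screen.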
compound,measurement,setting,value
COc1cc2ncnc(Nc3ccc4nc(-c5ccccc5)[nH]c4c3)c2cc1OC.Cl [GW282450],%Inh,[1],30%
same,%Inh,[2]; [21],0%
same,%Inh,[3]; [21],9%
same,%Inh,[4]; [21],10%
same,%Inh,[5]; [21],0%
same,%Inh,[6],1%
same,%Inh,[7]; [21],0%
same,%Inh,[8]; [21],2%
same,%Inh,[9]; [21],27%
same,%Inh,[10]; [21],7%
same,%Inh,[11],0%
same,%Inh,[12]; [21],0%
same,%Inh,[13]; [21],0%
same,%Inh,[14]; [21],10%
same,%Inh,[15]; [21],16%
same,%Inh,[16]; [21],6%
same,%Inh,[17]; [21],0%
same,%Inh,[18]; [21],2%
same,%Inh,[19]; [21],0%
same,%Inh,[20]; [21],9%
CN(C)CCN(C)C(=O)c1cc(-c2ccncc2)c(-c2ccc(Cl)c(O)c2)o1.Cl.Cl [SB-710397],%Inh,[1],0%
same,%Inh,[2]; [21],4%
same,%Inh,[3]; [21],43%
same,%Inh,[4]; [21],45%
same,%Inh,[5]; [21],0%
same,%Inh,[6],13%
same,%Inh,[7]; [21],0%
same,%Inh,[8]; [21],9%
same,%Inh,[9]; [21],0%
same,%Inh,[10]; [21],0%
same,%Inh,[11],24%
same,%Inh,[12]; [21],0%
same,%Inh,[13]; [21],5%
same,%Inh,[14]; [21],15%
same,%Inh,[15]; [21],0%
same,%Inh,[16]; [21],38%
same,%Inh,[17]; [21],47%
same,%Inh,[18]; [21],49%
same,%Inh,[19]; [21],71%
same,%Inh,[20]; [21],35%
Cc1ccc(NC(=O)Nc2cc(C(C)(C)C)nn2-c2ccccc2)cc1 [GSK1014915],%Inh,[1],4%
same,%Inh,[2]; [21],0%
same,%Inh,[3]; [21],25%
same,%Inh,[4]; [21],4%
same,%Inh,[5]; [21],7%
same,%Inh,[6],17%
same,%Inh,[7]; [21],0%
same,%Inh,[8]; [21],13%
same,%Inh,[9]; [21],6%
same,%Inh,[10]; [21],0%
same,%Inh,[11],0%
same,%Inh,[12]; [21],0%
same,%Inh,[13]; [21],7%
same,%Inh,[14]; [21],9%
same,%Inh,[15]; [21],0%
same,%Inh,[16]; [21],13%
same,%Inh,[17]; [21],25%
same,%Inh,[18]; [21],13%
same,%Inh,[19]; [21],5%
same,%Inh,[20]; [21],7%
Cn1ccc2ncnc(Oc3cccc(C(=O)Nc4ccccc4)c3)c21,%Inh,[1],0%
same,%Inh,[2]; [21],0%
same,%Inh,[3]; [21],0%
same,%Inh,[4]; [21],0%
same,%Inh,[5]; [21],0%
same,%Inh,[6],0%
same,%Inh,[7]; [21],6%
same,%Inh,[8]; [21],9%
same,%Inh,[9]; [21],59%
same,%Inh,[10]; [21],11%
same,%Inh,[11],0%
same,%Inh,[12]; [21],5%
same,%Inh,[13]; [21],0%
same,%Inh,[14]; [21],0%
same,%Inh,[15]; [21],0%
same,%Inh,[16]; [21],0%
same,%Inh,[17]; [21],0%
same,%Inh,[18]; [21],11%
same,%Inh,[19]; [21],1%
same,%Inh,[20]; [21],29%
Cn1ccc2ncnc(Oc3ccc(Nc4nc5ccccc5[nH]4)cc3)c21,%Inh,[1],2%
same,%Inh,[2]; [21],0%
same,%Inh,[3]; [21],0%
same,%Inh,[4]; [21],0%
same,%Inh,[5]; [21],0%
same,%Inh,[6],0%
same,%Inh,[7]; [21],0%
same,%Inh,[8]; [21],0%
same,%Inh,[9]; [21],0%
same,%Inh,[10]; [21],0%
same,%Inh,[11],0%
same,%Inh,[12]; [21],0%
same,%Inh,[13]; [21],19%
same,%Inh,[14]; [21],0%
same,%Inh,[15]; [21],0%
same,%Inh,[16]; [21],0%
same,%Inh,[17]; [21],0%
same,%Inh,[18]; [21],0%
same,%Inh,[19]; [21],0%
same,%Inh,[20]; [21],2%
Cn1cncc1-c1ccc2ncnc(Nc3ccc(OCc4ccccc4)cc3)c2c1 [GW320571],%Inh,[1],19%
same,%Inh,[2]; [21],34%
same,%Inh,[3]; [21],29%
same,%Inh,[4]; [21],0%
same,%Inh,[5]; [21],3%
same,%Inh,[6],25%
same,%Inh,[7]; [21],0%
same,%Inh,[8]; [21],14%
same,%Inh,[9]; [21],0%
same,%Inh,[10]; [21],23%
same,%Inh,[11],0%
same,%Inh,[12]; [21],16%
same,%Inh,[13]; [21],14%
same,%Inh,[14]; [21],1%
same,%Inh,[15]; [21],15%
same,%Inh,[16]; [21],3%
same,%Inh,[17]; [21],0%
same,%Inh,[18]; [21],94.2%
same,%Inh,[19]; [21],16%
same,%Inh,[20]; [21],7%
COc1ccc(CNC(=O)NC2CCN(c3ccnc(Nc4cc(OC)c(OC)c(OC)c4)n3)C2)cc1 (centres unmarked) [GSK1379748],%Inh,[1],0%
same,%Inh,[2]; [21],8%
same,%Inh,[3]; [21],48%
same,%Inh,[4]; [21],31%
same,%Inh,[5]; [21],0%
same,%Inh,[6],0%
same,%Inh,[7]; [21],0%
same,%Inh,[8]; [21],86%
same,%Inh,[9]; [21],4%
same,%Inh,[10]; [21],7%
same,%Inh,[11],14%
same,%Inh,[12]; [21],5%
same,%Inh,[13]; [21],0%
same,%Inh,[14]; [21],7%
same,%Inh,[15]; [21],30%
same,%Inh,[16]; [21],30%
same,%Inh,[17]; [21],52%
same,%Inh,[18]; [21],0%
same,%Inh,[19]; [21],0%
same,%Inh,[20]; [21],0%
CSc1nn2c(=O)cc(N3CCOCC3)nc2n1Cc1cccc(C(F)(F)F)c1C [GSK2363608],%Inh,[1],0%
same,%Inh,[2]; [22],10% and 0%
same,%Inh,[3]; [22],51% and 72%
same,%Inh,[4]; [22],16% and 8%
same,%Inh,[5]; [22],0% and 18%
same,%Inh,[6],15%
same,%Inh,[7]; [22],5% and 0%
same,%Inh,[8]; [22],15% and 0%
same,%Inh,[9]; [22],8% and 0%
same,%Inh,[10]; [22],94.7% and 96.7%
same,%Inh,[11],0%
same,%Inh,[12]; [22],15% and 11%
same,%Inh,[13]; [22],9% and 10%
same,%Inh,[14]; [22],13% and 7%
same,%Inh,[15]; [22],14% and 22%
same,%Inh,[16]; [22],24% and 10%
same,%Inh,[17]; [22],1% and 4%
same,%Inh,[18]; [22],0% and 3%
same,%Inh,[19]; [22],8% and 0%
same,%Inh,[20]; [22],0% and 68%
Cl.O=C(Nc1cccc(-c2nn3ncccc3c2-c2ccnc(Nc3cccnc3)n2)c1)c1c(F)cccc1F [GSK312879],%Inh,[1],0%
same,%Inh,[2]; [21],1%
same,%Inh,[3]; [21],12%
same,%Inh,[4]; [21],19%
same,%Inh,[5]; [21],0%
same,%Inh,[6],34%
same,%Inh,[7]; [21],0%
same,%Inh,[8]; [21],5%
same,%Inh,[9]; [21],0%
same,%Inh,[10]; [21],0%
same,%Inh,[11],10%
same,%Inh,[12]; [21],0%
same,%Inh,[13]; [21],0%
same,%Inh,[14]; [21],13%
same,%Inh,[15]; [21],7%
same,%Inh,[16]; [21],10%
same,%Inh,[17]; [21],0%
same,%Inh,[18]; [21],7%
same,%Inh,[19]; [21],10%
same,%Inh,[20]; [21],32%
Cc1cccc(-c2nc(Nc3ccncc3)c3ccccc3n2)n1 [GW855857],%Inh,[1],10%
same,%Inh,[2]; [21],11%
same,%Inh,[3]; [21],8%
same,%Inh,[4]; [21],40%
same,%Inh,[5]; [21],0%
same,%Inh,[6],0%
same,%Inh,[7]; [21],0%
same,%Inh,[8]; [21],8%
same,%Inh,[9]; [21],0%
same,%Inh,[10]; [21],52%
same,%Inh,[11],0%
same,%Inh,[12]; [21],23%
same,%Inh,[13]; [21],8%
same,%Inh,[14]; [21],0%
same,%Inh,[15]; [21],0%
same,%Inh,[16]; [21],0%
same,%Inh,[17]; [21],0%
same,%Inh,[18]; [21],0%
same,%Inh,[19]; [21],0%
same,%Inh,[20]; [21],0%
